Assay [1] in a line: CCTE_Shafer_MEA_dev_firing_rate_mean: CCTE's Neural Network Formation Assay for Mean Firing Rate, Shafer Lab (AID 2284031). The essentials:
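Read-out: spike count/recording length, averaged over active electrodes, then AUC across days 5, 7, 9, 12. Rat cortical cultures on MEA; continuous 12-day exposure, media and treatment renewed DIV 5, 9; DMSO baseline.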

Assay [2] can be described thus: CCTE_Shafer_MEA_dev_per_burst_spike_percent: CCTE's Neural Network Formation Assay for Percent of Spikes in a Burst, Shafer Lab (AID 2284032).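 Further: fitted as a decrease in burst spike percentage below DMSO baseline.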 The essentials: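 Value is trapezoidal AUC over recordings on days 5, 7, 9 and 12 of the well-mean fraction of spikes falling in single-electrode bursts; rat cortical cultures exposed continuously from plating, treatment renewed DIV 5 and 9, fitted downward against DMSO.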

Assay [3] is described as follows: CCTE_Shafer_MEA_dev_active_electrodes_number: CCTE's Neural Network Formation Assay for Number of Active Electrodes, Shafer Lab (AID 2284040; active means hit-call score of the fitted dose curve at least 0.9, where 1 is the maximum;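 further: potency for loss of active electrodes versus DMSO so lower counts are hits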). The essentials:
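Developing rat cortical networks on MEAs, exposed DIV 0–12. Value is the AUC of active-electrode counts (≥5 spikes/min) from days 5, 7, 9, 12, relative to DMSO.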

The nature of assay [4]: CCTE_Shafer_MEA_dev_burst_rate: CCTE's Neural Network Formation Assay for Burst Rate, Shafer Lab (AID 2284042). The method in brief:
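Rat primary cortical cultures on PEI/laminin MEA; compound from plating, re-dosed at DIV 5, 9 media change. Single-electrode bursts/recording length, well mean of active electrodes; AUC over DIV 5–12 recordings; loss-of-signal vs DMSO.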

A short description of assay [5]: CCTE_Shafer_MEA_dev_bursting_electrodes_number: CCTE's Neural Network Formation Assay for Number of Bursting Electrodes, Shafer Lab (AID 2284043; active means hit-call score of the fitted dose curve at least 0.9, where 1 is the maximum;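 further: potency is for loss of bursting electrodes relative to DMSO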). The method in brief:
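Rat cortical primary neurons, 48-well MEA, 16 electrodes/well; dosing DIV 0–12, re-dosed with full media change DIV 5, 9. Recordings DIV 5/7/9/12, AxIS adaptive spike detector; bursting electrode = ≥1 burst/2 min. AUC across days; loss of signal vs DMSO.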

A short description of assay [6]: CCTE_Shafer_MEA_dev_per_burst_interspike_interval: CCTE's Neural Network Formation Assay for Burst Interspike Interval, Shafer Lab (AID 2284044). The method in brief: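 Readout is the average time between spikes inside single-electrode bursts, taken as a well mean across bursting electrodes. Cortical neurons from rat developed networks on MEA plates under continuous 12-day exposure; recordings on days 5, 7, 9 and 12 were integrated by trapezoidal AUC.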

Assay [7] can be described thus: CCTE_Shafer_MEA_dev_burst_duration_mean: CCTE's Neural Network Formation Assay for Mean Burst Duration, Shafer Lab (AID 2284045). The method in brief:
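Rat cortical cultures, 1.5 x 10^5 cells/well with laminin drop; continuous dosing days 0–12, media plus treatment refreshed DIV 5, 9. AxIS adaptive spike detection; mean single-electrode burst duration, AUC over four recordings, negative direction vs DMSO.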

Assay [8] can be described thus: CCTE_Shafer_MEA_dev_interburst_interval_mean: CCTE's Neural Network Formation Assay for Mean Interburst Interval, Shafer Lab (AID 2284046).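 Further: well-mean interburst interval of bursting electrodes as AUC over four recording days; curve fitted for decrease in interburst interval relative to DMSO.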 The essentials:
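Rat cortical neurons, 1.5 x 10^5 cells/well, 48-well MEA; compound from day 0 through DIV 12, media and treatment renewed DIV 5/9. Recordings DIV 5, 7, 9, 12; well-mean interburst interval → trapezoidal AUC, loss direction vs DMSO.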

Assay [9] in a line: CCTE_Shafer_MEA_dev_inter_network_spike_interval_mean: CCTE's Neural Network Formation Assay for Mean Inter-network Spike Interval, Shafer Lab (AID 2284047). The method in brief:
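Primary rat cortical neurons on PEI-coated 48-well MEAs (16 electrodes/well) were exposed from plating day 0 to DIV 12, with dosing renewed at DIV 5 and 9. Recordings at DIV 5, 7, 9, 12 were collapsed by trapezoidal AUC, loss-of-signal fit vs DMSO.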

The nature of assay [10]: CCTE_Shafer_MEA_dev_network_spike_number: CCTE's Neural Network Formation Assay for Number of Network Spikes, Shafer Lab (AID 2284048). The essentials: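 Rat cortical primary cultures on 48-well MEA (16 electrodes/well); continuous exposure DIV 0–12, full medium and treatment exchange DIV 5, 9. Readout: network spike count, AxIS adaptive detection, recordings DIV 5/7/9/12 collapsed to AUC; loss-of-signal fit, DMSO baseline.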

A short description of assay [11]: CCTE_Shafer_MEA_dev_network_spike_peak: CCTE's Neural Network Formation Assay for Mean Number of Electrodes in Network Spike, Shafer Lab (AID 2284049).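 Further: fitted for loss of signal meaning fewer electrodes in network spikes than DMSO.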 The essentials: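 Network-spike peak electrode count from recordings on days 5, 7, 9 and 12 was combined as trapezoidal area under the curve. Rat cortical cultures were treated continuously from plating, with compound renewed at each feed (DIV 5, 9); fits versus DMSO.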

A short description of assay [12]: CCTE_Shafer_MEA_dev_spike_duration_mean: CCTE's Neural Network Formation Assay for Mean Spike Duration, Shafer Lab (AID 2284051).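 Further: mean network spike duration pooled as area under curve over DIV 5 to 12 recordings; potency for a decrease in mean network spike duration versus DMSO.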 The method in brief:
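Rat cortical primary cultures, 48-well MEA (16 electrodes/well); compound from plating, renewed DIV 5, 9. Network spike duration (AxIS adaptive detector) recorded DIV 5/7/9/12, combined as trapezoidal AUC; loss direction vs DMSO.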

Assay [13] is described as follows: CCTE_Shafer_MEA_dev_network_spike_duration_std: CCTE's Neural Network Formation Assay for Standard Deviation of Network Spike Duration, Shafer Lab (AID 2284052).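 Further: area under curve of spike duration SD across recording days 5 to 12; hits are decreases in network spike duration SD versus DMSO vehicle.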 The method in brief: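 Rat cortical cultures, 1.5 x 10^5 cells/well, exposed continuously from plating to DIV 12 with media/compound renewal at DIV 5, 9. Spontaneous activity recorded DIV 5/7/9/12, AxIS adaptive spike detector; AUC across days; negative direction vs DMSO.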

Assay [14] can be described thus: CCTE_Shafer_MEA_dev_per_network_spike_spike_number_mean: CCTE's Neural Network Formation Assay for Mean Number of Spikes in a Network Spike, Shafer Lab (AID 2284053).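 Further: fitted as decrease in spikes per network spike relative to DMSO.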 The method in brief: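 Rat cortical primary cultures on 48-well MEA; compound from day 0, re-dosed with full media change DIV 5, 9. Recorded DIV 5, 7, 9, 12; spikes in 0.05 s window at network-spike peak ÷ total network spikes; AUC; loss vs DMSO.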

The nature of assay [15]: CCTE_Shafer_MEA_dev_per_network_spike_spike_percent: CCTE's Neural Network Formation Assay for Percent of Spikes in a Network Spike, Shafer Lab (AID 2284054). The method in brief:
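Read-out: percent of spikes falling in a 0.05 s window at network-spike peak, from spontaneous MEA recordings on days 5, 7, 9 and 12; trapezoidal AUC; loss of signal versus DMSO. Rat cortical cultures, compound present throughout.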

Assay [16] can be described thus: UKN5_HCS_SBAD2_cell_viability: Viability Assessment in the University of Konstanz (UKN) Leist Lab Neurite Outgrowth Assay in human iPSC-derived immature Dorsal Root Ganglia Neurons (UKN5) (AID 2284056). The essentials:
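iPSC-derived immature peripheral neurons (SBAD2) seeded on Matrigel with CHIR99021, SU5402 and DAPT, dosed 1 h later for 24 h. Viability from Hoechst H-33342 and calcein-AM live staining, high-content imaging; bidirectional fit versus DMSO.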

Assay [17] in a line: CCTE_Shafer_MEA_dev_LDH: CCTE's Lactate Dehydrogenase Assay for Cytotoxicity in the Neural Network Formation Assay, Shafer Lab (AID 2284068; active means hit-call score of the fitted dose curve at least 0.9, where 1 is the maximum;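 further: exposure for twelve days from plating with re-dosing on DIV 5 and 9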). The essentials: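 Rat cortical primary neurons, MEA culture; dosing day 0–12, full medium plus compound exchange DIV 5, 9. Read-out: LDH enzyme activity, spectrophotometric. DMSO = negative control/baseline; signal loss → cytotoxicity.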

Assay [18] in a line: UKN5_HCS_SBAD2_neurite_outgrowth: University of Konstanz (UKN) Leist Lab Neurite Outgrowth Assay in human iPSC-derived immature Dorsal Root Ganglia Neurons (UKN5) (AID 2284070). Particulars: actives raise or lower the signal. The essentials: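 Cryopreserved SBAD2 peripheral neurons were seeded at 100.000 cells/cm2 in N2-S/KSR medium containing CHIR99021, SU5402 and DAPT, then exposed to compounds for 24 h. Neurite area from calcein-AM high-content imaging was fitted bidirectionally against DMSO.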

Assay [19] can be described thus: CCTE_Shafer_MEA_dev_AB: CCTE's Alamar Blue Assay for Cytotoxicity in the Neural Network Formation Assay, Shafer Lab (AID 2284083; active means hit-call score of the fitted dose curve at least 0.9, where 1 is the maximum;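 further: resazurin reduction fluorescence as viability of cultured neurons; twelve days of exposure from plating with re-dosing on DIV 5 and 9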). The essentials:
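Rat cortical primary cultures, 1.5 x 10^5 cells/well on MEA; continuous compound exposure over 12 days of network development, re-dosed with full medium change DIV 5 and 9. Alamar Blue fluorescence; loss of signal = cytotoxicity vs DMSO baseline.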
For orientation: The colour change of resazurin is a common sign of viable cells or microbes.

Assay [20] can be described thus: CCTE_Shafer_MEA_dev_mutual_information_norm: CCTE's Neural Network Formation Assay for Mutual Information Normalization, Shafer Lab (AID 2284091). The essentials: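 Neurons from rat cortex were seeded at 1.5 x 10^5 cells/well onto PEI-coated MEAs in a laminin drop, then exposed to compound from day 0 for twelve days. Network recordings on four days gave mutual information, summarised by AUC relative to DMSO.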

Molecules are shown by their SMILES. Results filed as inconclusive are left out. Active and inactive are the calls of the source. How the source made its calls, unless noted: active means hit-call score of the fitted dose curve at least 0.9, where 1 is the maximum; inactive means score below 0.9.

What is called AC50 is the concentration giving half of the maximal activity seen. For `Brc1ccc(Oc2cc(Br)c(Br)cc2Br)c(Br)c1`, the outcome in assay [1], in [4], in assay [6], in assay [7], in [8] and in assay [9] was inactive. Further, the molecule was called inactive in [10], in assay [13], in [16], in assay [18] and in [20]. Moreover, the AC50 in assay [2] was 13.2 µM (active); in assay [3] it was 14.1 µM (active); in [5], 13.6 µM (active); in assay [11] it was 10 µM (active); in assay [12] it was 10 µM (active); in assay [14], 10 µM (active). Also, the results for the AC50 in assay [15], in assay [17] and in assay [19] were 13.5 µM (active), 11.9 µM (active) and 13.6 µM (active), respectively.

Source of the values: PubChem BioAssay (EPA / NIEHS).
